Shown are actives, neighbours in structure and some others; about 12% of the full set was active somewhere.
ALDH1A1 inh: ALDH1A1 (human) enzyme inhibition; Purified ALDH1A1, NADH fluorescence, propionaldehyde substrate; Potency, µM (series often up to 75.3 µM), without a hit: at the highest dose activity, negative = inhibition, actives largely listed as inhibitors; 7.3% of 220,000 active; AID 1030; active means well fitted inhibition curve with a large enough effect, not every such curve was filed as active; inconclusive means small, poorly fitted or top-dose-only effect, or another doubt; inactive means no such curve, though single readings can be large or run the other way;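 further: plate controls were no enzyme wells and a reference inhibitor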
Gal4-VP16 FLuc: Gal4-VP16 reporter inhibition counter-screen; Drosophila S2 Gal4-VP16 UAS-luciferase, luminescence, 20 h; 3.5% of 310,000 active; AID 2546; Potency, µM (highest dose often 53.6 µM), inactives show at the top dose activity, negative = inhibition, hits mostly inhibitors;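 further: Gal4-VP16 expression switched on by copper sulfate through the metallothionein promoter; nearly all actives have a fitted effect of over 50% in size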
Sfp PPTase inh: Sfp phosphopantetheinyl transferase inhibition; 3.5% of 310,000 active; Biochemical Sfp PPTase activity, qHTS; AID 1490; Potency, µM, inactives show largest response in the series, negative = inhibition, hits mostly inhibitors;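 further: the enzyme is Sfp with the accession as filed and its product quenches rhodamine fluorescence; 0% = enzyme reaction without inhibitor and -100% = no enzyme wells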
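Fluorescence-quenching assay: 15 nM Sfp-PPTase preincubated 15 min at room temperature with compound, then 5 uM rhodamine-CoA and 12.5 uM BHQ-2-labelled YbbR peptide added. Fluorescence (ex 525/em 598 nm) read at start and after 30 min; difference gives rate.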
PLK1 PBD block: inhibitors of human PLK1 polo-box domain binding; P53350; Plk1 PBD binding of FITC phosphopeptide, fluorescence polarization; Potency, µM, without a hit: max response, negative = inhibition, usual class: inhibitors; 2.8% of 360,000 active; AID 720504; further: series mostly up to about 57 µM; nearly all actives have a fitted effect of over 65% in size
RORg inh: inhibitors of mouse ROR gamma transcriptional activity; Drosophila S2 Gal4-RORgamma UAS-luciferase reporter, 20 h; 5.4% of 310,000 active; P51450; Potency, µM (titrated, usually from 53.6 µM), without a hit: at the top dose activity change, negative = inhibition, most hits filed as inhibitors; further: nearly all actives have a fitted effect of over 60% in size
Target sequence (P51450 whole entry, looked up, the tested form may be a part): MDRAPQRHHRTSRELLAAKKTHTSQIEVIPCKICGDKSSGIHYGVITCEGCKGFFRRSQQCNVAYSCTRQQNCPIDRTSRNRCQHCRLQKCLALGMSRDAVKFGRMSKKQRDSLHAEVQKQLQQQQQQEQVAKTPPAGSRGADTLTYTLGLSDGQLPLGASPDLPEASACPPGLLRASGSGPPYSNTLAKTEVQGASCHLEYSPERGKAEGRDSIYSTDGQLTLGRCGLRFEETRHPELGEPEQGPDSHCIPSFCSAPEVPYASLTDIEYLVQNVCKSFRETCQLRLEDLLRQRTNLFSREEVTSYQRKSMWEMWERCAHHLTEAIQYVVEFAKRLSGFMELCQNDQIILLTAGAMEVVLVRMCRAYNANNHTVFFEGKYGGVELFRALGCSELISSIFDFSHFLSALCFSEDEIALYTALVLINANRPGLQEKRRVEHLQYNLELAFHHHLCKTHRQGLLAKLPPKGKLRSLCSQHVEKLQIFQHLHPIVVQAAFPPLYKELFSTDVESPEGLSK
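Schneider cells (Drosophila), stable Gal4 DBD–ROR gamma + UAS-luc; 1 hr cmpd preincubation; Cu2+ induction 700 uM final; 20 hr ambient; luminescence.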
* hit, by the source's call; ? = inconclusive; · = not tested or not shown; [ ] = another dose, or the depositor's remark. Unless noted, the call rests on the fitted dose curve; in most records, active means well fitted curve in the direction sought with a large enough effect; inconclusive means small, poorly fitted or top-dose-only effect, or another doubt; inactive means no such curve, though single readings can be large; an effect the other way counts as inactive or inconclusive. Unless noted, on the % scale 0 is the no-effect control and ±100 the full control effect; potency means the concentration at half of the fitted maximal effect.

SMILES	ALDH1A1 inh	Gal4-VP16 FLuc	Sfp PPTase inh	PLK1 PBD block	RORg inh
CC(C)C[C@H](NC(=O)[C@H](Cc1cnc[nH]1)NC(=O)[C@@H](N)Cc1cnc[nH]1)C(=O)NCC(=O)NCC(=O)N[C@@H](C)C(=O)N[C@@H](CCCCN)C(=O)N[C@@H](CCC(N)=O)C(=O)N[C@@H](C)C(=O)NCC(=O)N[C@@H](CC(=O)O)C(=O)N[C@H](C(=O)O)C(C)C	·	-1%	20%	·	11%
O=C(CSc1nnc(-c2ccncc2)o1)c1cccc([N+](=O)[O-])c1	14µM*	-3%	17%	-26%	-41%
CC1CCCN(CCC(=O)c2ccc(Br)cc2)C1 (stereo unspecified)	0.13µM*	20µM*	-14%	3.4µM*	?
O=C(N/N=C/c1cc(Br)ccc1O)C(=O)Nc1ccccc1OC(F)(F)C(F)F	4%	2.8µM*	16%	4%	0.79µM*
CCOC(=O)[C@@H](NC(=O)CC[C@H]1O[C@@H](n2ccc(=O)[nH]c2=O)[C@H](O)[C@@H]1O)C(C)C	·	·	·	-3%	·
CNC(=O)[C@@H](Cc1ccccc1)N(C)C(=O)[C@@H](Cc1ccc2ccccc2c1)N(C)C(=O)/C=C/CC(C)(C)N	-3%	-5%	9%	·	-5%
CSc1nc(-c2ccccc2)[nH]c(=S)c1C(C)=O	13%	?	17%	-16%	6.3µM*
COc1ccc(CNS(=O)(=O)c2ccc3c(c2)CC(C)N3C(=O)C2CC2)cc1 (stereo unspecified)	·	18µM*	16%	-4%	?
Fc1ccc(-c2n[nH]c(=S)c3ccccc23)cc1	4µM*	16µM*	12%	-12%	7.1µM*
CSc1ccc(CN2CCC(C)(Oc3cnc(Cl)c4ccccc34)C2)cc1 (stereo unspecified)	·	·	·	3%	·
CCOC(=S)SCC(=O)Nc1nc(C)c(C)s1	·	?	56µM*	?	13µM*
CCOC(=O)c1ccc(C(=S)N2CCCC2)cc1	·	-1%	40µM*	7.5µM*	-10%
CC(=O)Nc1nc2cc3c(cc2s1)OCO3	16%	-1%	7%	3%	22%
CCCCC[C@H](C)N1C[C@H](COCc2ccccc2)Oc2cc(N3CC[C@@H](N(C)C)C3)ccc2S1(=O)=O	·	·	·	1%	·
COc1ccc(CCNC(=O)CC2SC(N)=NC2=O)cc1OC (stereo unspecified)	?	-2%	23%	21µM*	-11%
NCCC[C@@H](CC(=O)N[C@@H]1CCCC[C@H]1C(=O)N[C@H](CC(=O)N[C@@H](CCC(=O)O)CC(=O)O)Cc1c[nH]c2ccccc12)NC(=O)C[C@H](Cc1ccccc1)NC(=O)[C@@H]1CNCC[C@H]1N	-6%	-14%	-15%	·	14%
Cc1ccc(-c2ccc(C(=O)O)o2)cc1Cl	·	28%	-5%	-3%	10%
COc1ccc(C(=O)NC(=S)Nc2ccccc2F)cc1	?	11µM*	-9%	-15%	4.5µM*
O=C(NC(=S)NCCOCc1ccc(Cl)cc1)c1cccnc1	5%	18µM*	3%	-2%	11µM*
CC1CC(C)(C)NC(=S)N1CCC(=O)NCCc1ccc(Cl)cc1 (stereo unspecified)	?	7.9µM*	-4%	-11%	1.6µM*
O=C(Nc1nccs1)c1sc2cc(Cl)ccc2c1Cl	?	2.8µM*	4%	-18%	0.5µM*
CC(=O)Oc1ccccc1Cn1c(C)c(C(=O)NCCC#N)sc1=O	·	·	·	3%	·
COc1ccc(CC(=O)N2CCN(c3ccccc3F)CC2)cc1OC	·	-20%	13%	5%	?
O=c1c(-c2cccs2)nc2ccccc2n1C(c1ccccn1)c1nc2ccccc2[nH]1 (stereo unspecified)	·	·	·	-1%	·
COC(=O)C1=C(C)NC(=O)NC1c1ccc(N2CCC(c3ccccc3)=N2)cc1 (stereo unspecified)	?	4%	-14%	27µM*	13%
SMILES	ALDH1A1 inh	Gal4-VP16 FLuc	Sfp PPTase inh	PLK1 PBD block	RORg inh
CCC[C@@H]1C[C@@]1(CCC)C(NC(=O)c1cccs1)c1ccc(Cl)cc1 (stereo partly specified)	9%	-19%	24%	·	1%
CCc1nc(N[C@H](C(=O)O)C(C)CC)c2oc3ccccc3c2n1 (stereo partly specified)	0.5µM*	1%	6%	-6%	2%
CC(C)(C)c1cc(CCC(=O)NCc2cccnc2)cc(C(C)(C)C)c1O	·	-12%	22µM*	-4%	-10%
CNc1ccc([N+](=O)[O-])cc1-c1nc2ccccc2[nH]c1=O	8%	1%	2%	0%	2%
COc1ccc(CNC(=O)Nc2cc(C)cc(C)c2)cc1	·	-11%	1%	-7%	-15%
CCc1cc(C(=O)c2ccc(C)cc2)c(NC(=O)CCl)s1	2.5µM*	-10%	?	-7%	-9%
Cc1cccc(C)c1OC(=O)CCN1C(=O)C2C3C=CC(C4CC34)C2C1=O (stereo unspecified)	?	-1%	-7%	-7%	28%
c1cncc(CNc2ccc3c(c2)OCO3)c1	20µM*	?	?	-14%	8%
CCOC(=O)N/N=C/c1ccccc1-c1cc(OC)ccc1OC	11%	3%	1%	·	-4%
CCc1cccc(NC(=O)CCS(=O)(=O)c2ccc(Br)cc2)c1	·	-1%	-2%	13µM*	-13%
O=C1NCC(c2ccccc2)C1C(=O)N/N=C\c1ccc(-c2cccc(Cl)c2Cl)o1 (stereo unspecified)	-6%	-25%	-29%	-5%	-16%
O=C(Cc1ccccc1F)Nc1cc(S(=O)(=O)N2CCCCC2)ccc1N1CCOCC1	·	·	·	9%	·
COc1ccc(NC(=S)NC2CCCCC2)c(OC)c1	0%	?	-5%	-19%	3.2µM*
N#C/C(=C\c1ccc(-c2cccc([N+](=O)[O-])c2)o1)c1nnc(N2CCOCC2)n1-c1ccccc1	7.9µM*	1%	-19%	3%	-1%
O=C1Oc2ccccc2C(=O)/C1=C/N1CCN(c2ccccc2F)CC1	18µM*	4%	20%	?	-7%
CC(C)Cc1nc(S(=O)(=O)c2ccc(Cl)cc2)c(N2CCOCC2)o1	?	11%	40µM*	-24%	-22%
COc1ncc2nc(-c3cccs3)c(=O)n(CCc3ccccc3)c2n1	?	25%	2%	·	10%
C[C@@H]1CN([C@H](C)CO)C(=O)CCCn2nncc2CO[C@H]1CN(C)Cc1ccccc1	·	·	·	-20%	·
COc1cc(/C=C2\COC/C(=C\c3ccc(O)c(OC)c3)C2=O)ccc1O	?	?	8%	-2%	?
Cc1cc(C)cc(NC(=O)C(NCCN2CCOCC2)c2ccccc2)c1 (stereo unspecified)	?	6%	?	24µM*	-12%
Cn1ncc(Cl)c1C(=O)Nc1nc2ccc(Cl)cc2s1	?	?	-24%	17µM*	11µM*
